Screens (PubChem)
Vif-APOBEC3G blk – Vif-A3G binding inhibition. Q9HC16. HeLa A3G-eYFP + Vif (tagged APOBEC3G with the HIV-1 protein that degrades it), YFP fluorescence, overnight. Potency, µM (titrated, usually from 46.1 µM), for the others: at the top dose activity, negative = active, hits mostly inhibitors. 0.076% of 410,000 active; note: % is set by controls: 0 for no effect and ±100 for the full control effect; nearly all actives have a fitted effect of over 60% in size
Target sequence (Q9HC16 whole entry, looked up): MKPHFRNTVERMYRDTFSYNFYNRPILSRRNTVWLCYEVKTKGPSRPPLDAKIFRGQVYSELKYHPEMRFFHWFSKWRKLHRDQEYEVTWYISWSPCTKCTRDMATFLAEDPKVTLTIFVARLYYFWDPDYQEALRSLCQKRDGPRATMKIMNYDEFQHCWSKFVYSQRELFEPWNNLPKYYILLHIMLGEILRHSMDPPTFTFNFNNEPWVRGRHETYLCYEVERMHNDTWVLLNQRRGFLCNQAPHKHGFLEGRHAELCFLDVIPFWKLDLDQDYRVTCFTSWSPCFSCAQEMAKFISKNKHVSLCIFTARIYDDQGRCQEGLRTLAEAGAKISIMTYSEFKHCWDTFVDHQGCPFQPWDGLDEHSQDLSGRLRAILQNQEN
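Read-out is eYFP fluorescence (Ex 488/Em 500-530) from Vif-expressing HeLa A3G-eYFP cells; more signal means A3G escaped Vif-mediated degradation. Cells plated overnight, compound pinned in, incubated overnight at 37 deg C.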
Epigenetic derep – derepresses silenced GFP reporter in murine cells; Potency, µM (highest dose often 53.9 µM), without a hit: top-dose GFP activation, most hits filed as activators; murine LDR cells, GFP reporter derepression, 30 h; 0.2% of 280,000 active; note: % of control where 0% means no effect; nearly all actives have a fitted effect of over 60% in size
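In this reporter-derepression format, murine cells bearing a silenced integrated CMV-GFP locus incubate with test compound (30 h, 37 C), then are washed and imaged; fluorescent objects of 20–120 um count as induced cells.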
Vif-A3F inh – inhibitors of Vif-A3F interaction; HeLa A3F-eYFP + Vif (tagged APOBEC3F with the HIV-1 protein that degrades it), YFP fluorescence increase; Potency, µM (series often up to 46.1 µM), without a hit: top-dose activity, negative = active; 0.2% of 390,000 active; AID 602313; note: % of control where 0% means no effect; nearly all actives have a fitted effect of over 65% in size
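Fluorescence increase (Ex 488/Em 500-530) after overnight compound treatment at 37 deg C flags inhibition of Vif-driven A3F-eYFP loss in stable HeLa A3F-eYFP/Vif cells seeded overnight beforehand.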
Active calls of the source: *; ? = inconclusive; . = no result shown. The list is not random: actives were taken first. Their share in the collection is about 0.34%. Calls come from the whole dose curve; as a rule, active = well fitted curve in the direction sought with a large enough effect; inconclusive = small, poorly fitted or top-dose-only effect, or another doubt; inactive = no such curve, though single readings can be large; an effect the other way counts as inactive or inconclusive. Potency is the fitted concentration of half-maximal effect.

SMILES | Vif-APOBEC3G blk | Epigenetic derep | Vif-A3F inh
CC1(C)CC(=Cc2ccccc2[N+](=O)[O-])C(=O)c2ccccc21 | 1% | . | -12%
COc1ccc(N2CCN(C(CNS(=O)(=O)c3c(C)cc(C)cc3C)c3ccco3)CC2)cc1 (centres undefined) | 4% | 3% | -2%
CCC(=O)NC(c1cccs1)c1ccc2cccnc2c1O (centres undefined) | 0% | 4µM* | -16%
O=C1C(=Cc2ccccc2[N+](=O)[O-])Cc2ccccc21 | ? | . | 13µM*
Cc1ccc(SC[C@H](Cc2ccccc2)N2CC[C@@H](C(C)(C)C)CCC2=O)cc1 | 2% | . | .
CN(C)c1ccc(C=C2SC(=S)NC2=O)cc1 | 10µM* | . | ?
O=C(NCc1ccccc1Cl)c1cnc2sc(N3CCCCC3)nn2c1=O | 2% | -2% | 1%
Cc1ccc2[nH]cc(C(O)c3c[nH]c4ccc(C)cc34)c2c1 | -2% | . | .
O=C(NCc1ccco1)c1cccn2c(=O)c3cc4ccccc4cc3nc12 | . | 16µM* | .
CCCCOc1nc2ccccc2nc1NS(=O)(=O)c1ccc(F)cc1 | -25% | . | 10µM*
Cc1ccc(CN2c3ccccc3-c3nc(SCC(=O)NCc4ccccc4)ncc3S2(=O)=O)cc1 | -4% | 0% | -1%
Cc1ccc(O)c(NC(=O)c2cc(-c3ccccc3Cl)on2)c1 | -5% | . | ?
COc1cccc(-c2nnc3sc(CN4CCCCC4)cn23)c1 | ? | 1% | -16%
Nc1c(C(=O)Nc2ccc(F)c(F)c2)sc2nc(-c3ccncc3)ccc12 | 4% | 4% | 1%
Cc1cc(C)c2c(N)c(C(=O)Nc3ccccc3C(F)(F)F)sc2n1 | 0% | 0% | -5%
Cc1cccc(OCc2nc(C#N)c(NCc3ccccc3Cl)o2)c1 | -4% | 0% | -5%
O=C(C1CCCCC1)N(Cc1cccnc1)c1nc2c(F)cccc2s1 | -2% | 7% | 1%
CCCCC(=O)NC(c1ccc(Cl)cc1)c1ccc2cccnc2c1O (centres undefined) | -11% | . | -1%
CC(=O)N1CCc2c(sc(NC(=O)CSc3ccc(F)cc3)c2-c2nc3ccccc3s2)C1 | -4% | 8% | -17%
CCCN1C(=O)/C(=C/C=C2\N(CC)c3ccccc3C2(C)C)SC1=S | ? | 3.2µM* | ?
COc1ccc(C(=O)/C=C2\Sc3ccccc3N2C)cc1 | -2% | -3% | -1%
Nc1c(C(=O)Nc2ccccc2)sc2nc(-c3cccnc3)ccc12 | . | 3.5µM* | .
CCOc1ccc(NC(=O)c2cc3c(=O)n4cccc(C)c4nc3s2)cc1 | 1% | -2% | -9%
COc1ccc(-n2c(O)c(/C=N/NS(=O)(=O)c3cc(C)ccc3C)c3ccccc3c2=O)cc1OC | 6% | 7% | ?
Cc1ccccc1NC(=O)/C=C/c1cccs1 | -1% | 5% | 3%
SMILES | Vif-APOBEC3G blk | Epigenetic derep | Vif-A3F inh
COc1ccc2cc(C#N)c(SCC(=O)Nc3nonc3C)nc2c1 | -1% | . | -8%
CCOc1ccc(Cn2c3ccc(OC)cc3c3nc4ccccc4nc32)cc1 | ? | 3% | 11µM*
O=C(COC(=O)c1cccnc1Cl)Nc1ccccc1OC(F)F | 0% | 0% | 10µM*
CC(C)(C)c1ccc(S(=O)(=O)N2CCC(Oc3ccc(-n4cnnn4)cc3)CC2)cc1 | -6% | 2% | 2%
Nc1ccc(/C=C/c2nc3ccccc3s2)cc1 | -1% | . | .
COc1ccc2c(c1)C=C/C2=C/c1ccc(N(C)C)cc1 | -1% | . | .
COc1ccccc1NC(=O)c1sc2ncn(CC(=O)Nc3ccccc3)c(=O)c2c1C | -3% | . | 25µM*
Cc1ccc2c(c1)c1ccc3c(c1n2C)C(=O)C=CC3=O | -17% | 1% | ?
Cc1ccc(/C=C(\C#N)C(=O)Nc2ccc(Br)cc2)o1 | . | 22µM* | .
CCOc1ccc2nc(NC(=O)c3nc(SC(C)C)ncc3Cl)sc2c1 | 2% | 4% | 5µM*
CCCN(CCC)CCNC(=O)Cn1cnc2sc(C)c(S(=O)(=O)N3CCN(c4ccccc4OC)CC3)c2c1=O | -2% | 0% | 5%
O=C(C[N+]1(CCO)CCOCC1)c1ccc(F)c2ccccc12 | -2% | . | .
COc1cc(C/C=C\c2ccccc2)c(OC)cc1O | . | 1% | .
N#C/C(=C\c1ccc(N2CCOCC2)o1)c1nc2ccccc2[nH]1 | 2% | 13µM* | ?
CCOC(=O)/C(C#N)=C\C=C1C=CN(C)C=C1 | ? | 12% | 22µM*
C(=Nc1ccc(/C=C/c2ccnc3ccccc23)cc1)c1ccc2c(c1)OCO2 | -13% | . | .
CN(C)c1ccc(-c2ccc(CCO)cc2)cc1 | -5% | . | .
COc1ccccc1OC(=O)CCN1c2ccccc2Sc2ccccc21 | 1% | 4% | 0%
